# About 1,600 (0.46%) of roughly 350,000 compounds were called active. This is one part of a sample in which actives are shown more often than they occur. Unmarked numbers belong to inactive results.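 Rule for the calls: active = activation of at least 50%, plus an integration ratio under a set limit after plate pattern correction; inactive = the rest.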
# Test system: CRF-binding protein / CRF receptor 2 complex (human)
# Experiment: agonists of CRF-BP/CRF-R2 complex, primary screen, cell-based, HEK293, calcium dye fluorescence, uHTS (AID 588473);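 note: plate controls were neutral control wells without compound for no effect and CRF at EC100 for full effect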
# Details: calcium dye fluorescence (FLIPR), at 13.2 µM, stronger effect = higher value, percent of saturating CRF peptide response
row,Structure (SMILES),activation
1,COc1cc(/C=C2\C(=N)N3N=C(CC(=O)N4CCOCC4)SC3=NC2=O)cc(OC)c1OC,-0.4%
2,COc1ccc(C)cc1NC(=O)CSc1nc(SC)ns1,-0.91%
3,CCC(=O)N1CCc2cc(Br)c(S(=O)(=O)NCCN3CCCCC3CC)cc21 (stereo not drawn),-1.55%
4,COc1ccc(-n2c(-c3ccc(Cl)cc3)n[nH]c2=S)c(OC)c1,-2.26%
5,COc1ccc(Cl)cc1-n1c(=S)sc2c(=O)n(-c3ccc(F)cc3)c(SCC(=O)O)nc21,-1.84%
6,O=C(CN1CCN(C2CCS(=O)(=O)C2)CC1)N1N=C(c2ccc(Cl)cc2)CC1c1ccco1 (stereo not drawn),0.41%
7,Cc1ccccc1Cn1nc(C)c(NC(=O)C(F)(F)F)c1C,-0.93%
8,CCOC(=O)/C(C#N)=C/c1ccc(N2CCN(Cc3ccccc3)CC2)cc1,100% (active)
9,Cc1cc(C)c(S(=O)(=O)Nc2c(C)n(C)n(-c3ccccc3)c2=O)cc1[N+](=O)[O-],-0.78%
10,CC(C)C(=O)NC(=S)Nc1ccccc1F,-2.1%
11,COc1ccc2c(c1)SC(C)CC2=O (stereo not drawn),-0.7%
12,COc1ccc(NC(C(=O)Nc2cccc(C(C)=O)c2)c2ccccc2)cc1 (stereo not drawn),-0.34%
13,O=C(Nc1cc2c3c(c1)C1CCCC1CN3CC1CCCC21)c1ccc([N+](=O)[O-])cc1 (stereo not drawn),-3.97%
14,CC1CCCCC1NCC(=O)Nc1ccccc1C(=O)Nc1ccccc1 (stereo not drawn),-2.89%
15,COc1cccc(CNS(=O)(=O)c2ccc3c(c2)N(C(C)=O)CCS3)c1,1.61%
16,C=C1CCN([C@@H](Cc2ccccc2)C(=O)N2CCOCC2)S(=O)(=O)c2ccccc21,1.4%
17,O=C(NC(=S)NC1CCS(=O)(=O)C1)c1cccc([N+](=O)[O-])c1 (stereo not drawn),0.96%
18,CC1=C(C(=O)OC2CCCCC2)C(c2cccnc2)n2ncnc2N1 (stereo not drawn),-0.1%
19,CCNc1nc(Oc2ccc(C(=O)OC)cc2)nc(N2CCOCC2)n1,1.34%
20,N#C/C(=C/c1ccc(N2CCCCC2)o1)C(=O)NCCc1c[nH]c2ccccc12,138% (active)
21,CCn1nnnc1SCC(=O)c1ccc(C)cc1C,1.45%
22,O=C(NNC(=S)Nc1ccc(Br)cc1Cl)c1ccco1,-1.64%

row,Structure (SMILES),activation
1,COCCN(C(=O)CCC(=O)Nc1nccs1)C(C(=O)NC(C)(C)C)c1ccc(Cl)cc1 (stereo not drawn),0.68%
2,COc1ccc(N(CC(=O)Nc2ccc(F)c(F)c2)S(=O)(=O)c2c(C)[nH]c(=O)[nH]c2=O)cc1,-1.2%
3,O=C(CSc1nnc(-c2ccc([N+](=O)[O-])cc2)o1)Nc1ccccn1,-0.44%
4,C#CCN(N(C)c1ncc(C(F)(F)F)cc1Cl)S(=O)(=O)c1ccc2ccccc2c1,64.8% (active)
5,C[C@H]1NS(=O)(=O)c2cc(Cl)ccc2O[C@@H]1c1ccccc1,-0.01%
6,CC(=O)Nc1ccc(S(=O)(=O)N(C)c2ccc(OCC(=O)OCC(=O)N3CCCCC3)cc2)cc1,-1.11%
7,COc1cc(OC)c(-n2cc(-c3ccc(Cl)cc3)[nH]c2=O)cc1Cl,180% (active)
8,Cc1ccc(-n2c(C)cc(C(=O)CSc3nnc4ccccn34)c2C)cc1,-0.98%
9,COC1=C/C(=C/c2c(N)n3nc(CC(=O)N4CCOCC4)sc3nc2=O)C=CC1=O,9.37%
10,COc1ccccc1-c1nnc(-c2ccc(F)cc2)o1,0.06%
11,Cc1cccc(-c2nnc(SCC(=O)O)n2Cc2ccccc2)c1,-1.45%
12,CN(NS(=O)(=O)c1cccs1)c1ncc(C(F)(F)F)cc1Cl,-0.09%
13,O=C(O)C(c1ccccc1)N1C(=O)/C(=C\c2ccc(-c3cccc(Cl)c3)o2)SC1=S (stereo not drawn),53.1% (active)
14,CCCCCC(=O)NC(=S)NNC(=O)c1ccc([N+](=O)[O-])cc1,96.3% (active)
15,NS(=O)(=O)c1ccc(-c2ccc(/C=C3\SC(=O)NC3=O)o2)cc1,-4.11%
16,CCOc1ccc(C2=CC(c3ccccc3)n3ncnc3N2)cc1 (stereo not drawn),53.1% (active)
17,CCCCCCCCNS(=O)(=O)CCNC1CCCCC1,-0.59%
18,O=S(=O)(c1cccc(C(F)(F)F)c1)N1CCN(c2cnccn2)CC1,-0.32%
19,CCCN(CCC)c1ccc(C(O)c2nnc(-c3ccccc3)o2)cc1 (stereo not drawn),-0.49%
20,COc1ccc(C2=CC(c3cccc(OC)c3)n3nnnc3N2)cc1 (stereo not drawn),69.7% (active)
21,Cc1cccn2c(=O)c3cc(C#N)c(=NC(=O)c4cccnc4)n(CC4CCCO4)c3nc12 (stereo not drawn),56.4% (active)
22,Cc1cccc2c1-c1sc(C(=O)NCCCN3CCc4ccccc4C3)cc1CO2,3.21%

row,Structure (SMILES),activation
1,CC(=O)Nc1ccc(C(=O)NNC(=O)CCCCC(=O)NNC(=O)c2ccc(NC(C)=O)cc2)cc1,-1.83%
2,CCCCCCCC[n+]1cccc(C(=O)N2c3c(nc(N)[nH]c3=O)NC(C)C2C)c1 (stereo not drawn),-1.35%
3,COc1cc(OC)c(-n2c(C)cc(C=O)c2C)cc1Cl,0.85%
4,COc1ccccc1C(=O)NCCC(=O)NC(C)CCc1ccccc1 (stereo not drawn),0.39%
5,Cc1cccc(NC(=O)C(C)N2C(=O)C3C4CC(C(Br)C4Br)C3C2=O)c1 (stereo not drawn),73.2% (active)
6,CC(=O)NC(CC(=O)Nc1nccs1)c1ccccc1 (stereo not drawn),2.22%
7,COc1ccc(SCCN2CCN(CC(C)C)CCC2=O)cc1,-0.91%
8,Cc1ccc(C(CC(=O)O)NC(=O)c2ccc(S(=O)(=O)N3CCCC3)cc2)cc1 (stereo not drawn),0.98%
9,O=C(O)c1ccc(S(=O)(=O)c2ccccc2)s1,0.6%
10,Cc1nn(CC#N)c(=O)n1N(C)c1ncc(C(F)(F)F)cc1Cl,1.06%
11,O=C(CCc1nc(-c2ccccc2)no1)Nc1cccc(C(=O)NC2CC2)c1,-1.3%
12,Cc1cc(NS(=O)(=O)c2ccc(NC(=O)C(C)Oc3cccc(C)c3C)cc2)nc(C)n1 (stereo not drawn),-1.14%
13,O=C(NCCc1c[nH]c2ccccc12)C1CCN(Cc2ccc(Br)cc2)CC1,7.6%
14,COc1cc(NC(=O)c2ccccc2NS(=O)(=O)c2ccc(Cl)s2)cc(OC)c1,59.3% (active)
15,Cc1cccc(CN2CCN(Cc3cnn(-c4ccccc4F)c3)CC2CCO)n1 (stereo not drawn),-2.69%
16,C=CCO/N=C/C1=C(O)C(C(=O)OC)C(C)(C)CC1=O (stereo not drawn),3.2%
17,CCOc1ccc(C(=O)NC2CCN(C(=O)Nc3ccccc3OC)CC2)cc1,1.14%
18,CCN(CC)c1ccc2cc(C(N)=O)/c(=N\NC(=O)c3ccncc3)oc2c1,264% (active)
19,O=C1CCC/C=C/C[C@@H](CC(=O)N(CCO)Cc2ccccc2)C(=O)NC[C@H](c2ccccc2)O1,-0.44%
20,COc1ccc(CCNC(=O)CN(c2ccccc2)S(=O)(=O)c2ccccc2)cc1,-0.58%
21,Cc1nn(C)cc1/C=C1\CCC/C(=C\c2cn(C)nc2C)C1=O,0.2%
22,O=S(=O)(Nc1ccccc1N1CCOCC1)c1ccc(Cl)s1,0.68%

row,Structure (SMILES),activation
1,O=C(Nc1cccc(S(=O)(=O)NC2=NCCC2)c1)C1CCCCC1,1.06%
2,CC(NC(=O)c1ccc(Cl)cc1)C(=O)N1CCCCC1 (stereo not drawn),0.19%
3,Cc1ccc(CNC(=O)c2ccc3c(c2)S(=O)(=O)c2ccccc2C3=O)cc1,-0.74%
4,CC1Cc2nc(SCC(=O)Nc3ccccc3F)n(C)c(=O)c2S1 (stereo not drawn),-2.32%
5,NC(=O)c1cc(-c2cccnc2)nc2ccc(Br)cc12,-0.32%
6,Cc1ccc(O)c(NC(=S)NC(=O)COc2ccc(Br)cc2)c1,195% (active)
7,COc1ccc(CCNC(=O)C(=O)NCC2OCCN2S(=O)(=O)c2cccs2)cc1OC (stereo not drawn),-0.25%
8,CCN(CC)C(=O)C1=C(C)N(Cc2ccc(F)cc2)C(=O)C(CC(=O)NCc2cccc3ccccc23)C1 (stereo not drawn),-1.12%
9,Cc1ccc(C)c(NC(=O)COC(=O)Cn2c(C)csc2=O)c1,1.31%
10,CCCc1ccc(OCC(=O)NNC(=S)NC(=O)c2ccco2)cc1,60.1% (active)
11,COC(=O)C1=C(C(=O)c2ccc(C)cc2)C(c2ccccc2)n2nnnc2N1 (stereo not drawn),-0.02%
12,C=C(C)CSc1nc(N)c2c3c(sc2n1)CCC3,155% (active)
13,CCc1ccccc1N1CN(Cc2ccco2)CNC1=S,80.2% (active)
14,CCCCCCc1cc2cc(-c3nnc(-c4ccccc4)o3)c(=O)oc2cc1O,269% (active)
15,Cc1csc(=O)n1CC(=O)OCC(=O)N(CC(C)C)c1c(N)n(Cc2ccccc2)c(=O)[nH]c1=O,-0.29%
16,CC1CN(Cc2ccccc2)C(=S)NC1=O (stereo not drawn),-2.85%
17,CC1(C)O[C@H]2CC(=O)OCC23[C@H]2CC[C@@]4(C)[C@H](c5ccoc5)OC(=O)[C@H]5O[C@]54[C@]2(C)C(=O)C[C@@H]13 (stereo partly drawn),1.6%
18,O=C(NNC(=S)NC(=O)c1cn(-c2ccccc2)nc1-c1ccccc1)c1ccncc1,27.4%
19,NS(=O)(=O)c1ccc(NC(=O)COC(=O)C2(c3ccc(F)cc3)CCCC2)cc1,-2.26%
20,CCSc1nc2c(c(=O)[nH]1)C(c1cccnc1)C(C(=O)OC(C)C)=C(C)N2 (stereo not drawn),-11.6%
21,CCOC(=O)C1=C(N)N2C(=O)C(C)SC2=C(C(=O)OCC)C1c1cc(OC)c(OC)c(OC)c1 (stereo not drawn),-0.18%
22,CN1CCC(=O)N([C@H](CO)Cc2ccccc2)CC1,0.86%

# — PubChem BioAssay AID588473 (Sanford-Burnham Center for Chemical Genomics, 2011)
